Source: PubChem BioAssay (National Center for Advancing Translational Sciences (NCATS))
Shown are actives, neighbours in structure and some others; about 10% of the full set was active somewhere.
ALDH1A1 block – blocks purified human ALDH1A1 activity. 220,000 tested, 7.3% active. Purified ALDH1A1, NADH fluorescence, propionaldehyde substrate. Potency, µM (doses to about 75.3 µM), for the others: at the top dose activity, negative = inhibition, usual class: inhibitors; active means well fitted inhibition curve with a large enough effect, not every such curve was filed as active; inconclusive means small, poorly fitted or top-dose-only effect, or another doubt; inactive means no such curve, though single readings can be large or run the other way;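 further: potency means the concentration at half of the fitted maximal effect; plate controls were no enzyme wells and a reference inhibitor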
Target sequence (P00352 whole entry, looked up): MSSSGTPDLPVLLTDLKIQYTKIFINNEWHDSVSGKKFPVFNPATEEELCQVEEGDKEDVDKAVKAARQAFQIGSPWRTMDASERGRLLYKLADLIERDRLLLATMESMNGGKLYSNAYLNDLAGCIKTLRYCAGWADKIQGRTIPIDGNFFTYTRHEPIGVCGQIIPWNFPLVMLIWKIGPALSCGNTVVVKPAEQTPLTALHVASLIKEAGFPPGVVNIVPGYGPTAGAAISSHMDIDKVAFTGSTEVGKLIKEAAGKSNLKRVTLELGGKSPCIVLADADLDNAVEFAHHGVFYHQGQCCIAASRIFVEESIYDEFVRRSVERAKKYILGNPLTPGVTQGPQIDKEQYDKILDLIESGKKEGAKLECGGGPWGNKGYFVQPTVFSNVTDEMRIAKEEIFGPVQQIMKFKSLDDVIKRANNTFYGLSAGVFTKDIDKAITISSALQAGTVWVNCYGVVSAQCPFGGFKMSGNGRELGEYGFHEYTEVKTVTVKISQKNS
ALOX12 inhib – inhibitors of human 12-lipoxygenase (ALOX12); purified 12-hLO, xylenol orange hydroperoxide absorbance; Potency, µM (top dose mostly 57.1 µM), without a hit: at the highest dose activity change, negative = inhibition, most hits filed as inhibitors; 150,000 tested, 0.12% active; AID 1452; further: potency means the concentration at half of the fitted maximal effect; nearly all actives have a fitted effect of over 55% in size
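Purified human 12hLO (150 nM final) was preincubated with compounds for 15 min at room temperature in 25 mM Hepes pH 7.0, 0.01% Triton X-100, then reacted with 40 uM arachidonic acid for 30 min. Hydroperoxide was detected with ferrous iron/xylenol orange.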
GLA inh pH 4.5 – inhibitors of human alpha-galactosidase A at pH 4.5. P06280. purified enzyme, 4-MU-alpha-Gal fluorescence, pH 4.5. activity change, negative = inhibition, % at 105 µM. 230,000 tested, under 10 active. AID 1467;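 further: 0% = full activity with enzyme and -100% = basal without enzyme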
GLA spleen mod – inhibits or activates alpha-galactosidase in human spleen homogenate. P06280. human spleen homogenate, 4MU-alpha-Gal fluorescence, 40 min. Potency, µM (series often up to 80 µM), for the others: at the top dose activity change, negative = inhibition, most hits filed as inhibitors. 240,000 tested, 0.008% active. AID 2107;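 further: potency means the concentration at half of the fitted maximal effect; 0% = enzyme with vehicle and -100% = no enzyme basal signal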
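qHTS titration in buffer at pH 5.0. Alpha-galactosidase activity in spleen homogenate was measured via 4-methylumbelliferone release from 1 mM fluorogenic substrate after 40 min at 37C and a pH 10 stop. AC50 came from Hill fits of control-normalized data.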
PNC inhibitor – perinucleolar compartment assembly inhibition; PC3M PTB-GFP, PNC prevalence imaging, 16 h; stronger effect = lower value; activity change (PNC), negative = inhibition, % at 10 µM; 140,000 tested, 3.1% active; AID 2417;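 active means readout at or below -70, meaning at least 70% loss of cells showing the perinucleolar compartment, a nuclear body marking cancer cells; inconclusive means readout between -30 and a set limit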;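 further: plate controls were DMSO wells for no effect and camptothecin positive control wells for full effect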
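Read-out is percentage of cells bearing a perinucleolar compartment, from automated 20x imaging of fixed, Hoechst-stained PC3M PTB-GFP cells. Cells were seeded 4 h, then exposed 16 h to compound (23 nl of library stock) in duplicate plates.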
HPGD inh – blocks human HPGD enzyme activity. P15428. purified HPGD, NADH fluorescence kinetic, PGE2 substrate. Potency, µM, inactives show top-dose activity change, negative = inhibition, usual class: inhibitors. 150,000 tested, 4.3% active. AID 894; active means well fitted inhibition curve with a large enough effect, not every such curve was filed as active; inconclusive means small, poorly fitted or top-dose-only effect, or another doubt; inactive means no such curve, though single readings can be large or run the other way; further: potency means the concentration at half of the fitted maximal effect
Target sequence (P15428 whole entry, looked up): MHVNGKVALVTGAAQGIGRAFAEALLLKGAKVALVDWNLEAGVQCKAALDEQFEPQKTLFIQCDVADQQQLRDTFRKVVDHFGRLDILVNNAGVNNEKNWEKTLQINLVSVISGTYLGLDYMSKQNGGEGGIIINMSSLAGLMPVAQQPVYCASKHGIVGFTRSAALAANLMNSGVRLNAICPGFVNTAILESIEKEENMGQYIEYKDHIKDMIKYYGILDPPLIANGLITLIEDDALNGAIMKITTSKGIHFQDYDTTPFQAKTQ
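20 nM HPGD preincubated 15 min at room temperature with compound in 50 mM Tris-HCl pH 8, 0.01% Tween 20. Started with 1 mM NAD+ and 30 uM prostaglandin E2; NADH fluorescence (360/450 nm) read 5 times over 30-s intervals, last minus first.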
Starred values were filed as active, the others as inactive; ? = inconclusive; nt = no result shown. Unless noted, the call rests on the fitted dose curve; in most records, active means well fitted curve in the direction sought with a large enough effect; inconclusive means small, poorly fitted or top-dose-only effect, or another doubt; inactive means no such curve, though single readings can be large; an effect the other way counts as inactive or inconclusive. Unless noted, on the % scale 0 is the no-effect control and ±100 the full control effect.

SMILES	ALDH1A1 block	ALOX12 inhib	GLA inh pH 4.5	GLA spleen mod	PNC inhibitor	HPGD inh
O=c1[nH]c(SCc2nc3c(cnn3-c3ccccc3)c(=O)[nH]2)nc2ccccc12	?	2.1%	3.5	-10.0%	-108.4*	0.794µM*
CCCc1nc(SCc2ccc(Cl)cc2Cl)n[nH]1	4.1%	-0.8%	3.5	5.4%	1.4	15.8µM*
CCOc1ccc2sc(NS(=O)(=O)c3ccc(OC)c(OC)c3)nc2c1	?	-5.2%	-0.1	11.0%	35.7	15.8µM*
CN1\C(=C/C=C/C=C/C=[N+](C)C)C(C)(C)c2ccccc21	25.1µM*	nt	-3.0	7.8%	nt	nt
Cc1ccc(CN2C(=O)CCC2C(=O)NCCN(CC(C)C)CC(C)C)cc1 (stereo not given)	22.4µM*	4.4%	-3.3	-2.3%	-25.2	-7.2%
CC(C)CN1CCCC2(CCN(C(=O)c3cnccn3)CC2)C1	?	1.6%	nt	-0.6%	nt	-4.4%
Cc1nc2nc(CCc3ccccc3)nn2c(C)c1Cl	-7.7%	9.1%	-1.7	4.6%	-4.7	0.1%
Cc1cc(-c2ccccc2)nc2cc(C(=O)NCc3ccco3)nn12	?	nt	11.0	0.9%	nt	nt
CCC1Oc2nc(SC)nnc2-c2ccccc2N1C(=O)c1ccccc1 (stereo not given)	-6.7%	-9.3%	0.1	-2.0%	1.0	-10.8%
O=C(CSc1nc2cc(Cl)ccc2s1)c1ccco1	?	-19.5%	3.9	-9.6%	-6.5	22.4µM*
CC(C)(C)NC(=O)C1CCN(c2ccc(S(=O)(=O)N3CCOCC3)cc2Cl)CC1	-2.5%	nt	3.5	-1.5%	nt	nt
O=S(=O)(NCCc1ccccc1)c1cccc(S(=O)(=O)N2CCOCC2)c1	-3.5%	2.0%	-0.9	3.1%	14.5	-2.1%
CC[C@H](C)[C@H](NC(=O)[C@H](CO)NC(=O)[C@H](CC(N)=O)NC(=O)[C@H](CC(C)C)NC(=O)[C@H](Cc1ccc(O)cc1)NC(=O)[C@H](CCCCN)NC(=O)[C@H](CCCCN)NC(=O)[C@@H](NC(=O)[C@H](C)NC(=O)[C@H](CCSC)NC(=O)[C@H](CCC(N)=O)NC(=O)[C@H](CCCCN)NC(=O)[C@H](CCCNC(=N)N)NC(=O)[C@H](CC(C)C)NC(=O)[C@H](CCCNC(=N)N)NC(=O)[C@@H](NC(=O)[C@H](Cc1ccc(O)cc1)NC(=O)[C@H](CC(N)=O)NC(=O)[C@H](CC(=O)O)NC(=O)[C@@H](NC(=O)[C@H](Cc1ccccc1)NC(=O)[C@@H](NC(=O)[C@H](C)NC(=O)[C@H](CC(=O)O)NC(=O)[C@H](CO)NC(=O)[C@@H](N)Cc1cnc[nH]1)C(C)C)[C@@H](C)O)[C@@H](C)O)C(C)C)C(=O)N[C@@H](CC(C)C)C(=O)N[C@@H](CC(N)=O)C(N)=O	nt	nt	nt	-6.3%	nt	nt
CC(C)OC(=O)CN1C(=O)S/C(=C/c2ccc(N3CCCCC3)o2)C1=O	7.08µM*	-8.2%	-4.2	14.7%	-4.3	-13.3%
O=C(Nc1ccccc1N1CCOCC1)C1CCN(S(=O)(=O)c2ccccc2F)CC1	?	1.4%	5.3	-6.8%	19.6	-7.3%
CCc1ccc(-n2c(C)cc(/C=N/NC(=O)c3ccncc3)c2C)cc1	7.94µM*	nt	6.4	0.4%	nt	nt
CNc1nc(-c2ccc3c(c2)CCN3C(=O)c2ccccc2F)cs1	25.1µM*	nt	3.7	2.8%	nt	nt
COc1ccc(/C=N/NC(=O)c2cccnc2)cc1COc1ccc(NC(C)=O)cc1	nt	nt	?	9.2%	nt	nt
Cc1ccc(-n2[nH]c(C)c(C=Nc3ccc4[nH]c(=O)[nH]c4c3)c2=O)cc1	-0.3%	-2.9%	-3.3	-10.6%	60.0	-17.1%
Clc1ccc(-n2c(SC/C=C/c3ccccc3)nnc2-c2cccnc2)cc1	?	2.9%	-7.8	-1.3%	?	-11.8%
COc1ccc(-n2c(C)cc(C(=O)CN3C(=O)c4ccccc4C3=O)c2C)cc1	?	4.1%	-2.4	-2.3%	?	-10.9%
O=C(Nc1ccccc1-c1ccccc1)C1CCC1	3.16µM*	nt	-6.4	3.3%	nt	nt
COc1ccc(-n2c(=O)c(-c3cn(C)c4ccccc34)nc3cnc(N4CCOCC4)nc32)cc1	?	nt	nt	10.3%	nt	nt
COCCCn1c(SCC(=O)Nc2ccc(C)cc2)nc2ccccc2c1=O	1.0%	nt	-16.3	-5.1%	nt	nt
N#CCCn1cc(/C=N/NC(N)=S)c(-c2ccc(-c3ccccc3)cc2)n1	-11.6%	nt	-9.2	14.0%	nt	nt
SMILES	ALDH1A1 block	ALOX12 inhib	GLA inh pH 4.5	GLA spleen mod	PNC inhibitor	HPGD inh
N/C(=N\OC(=O)c1ccc(Cl)cc1Cl)c1ccccc1	-5.3%	-10.2%	7.2	14.3%	-8.8	14.1µM*
O=C(CN1CCCc2ccccc21)NC(=O)NCc1ccco1	-2.0%	3.7%	4.0	1.3%	17.5	-5.0%
O=C(C1CCN(Cc2cn[nH]c2-c2ccc(F)cc2F)CC1)N1CCOCC1	-0.5%	nt	-8.9	4.9%	nt	nt
CCOC(=O)c1c(NCC2CCCO2)c2ccccc2[nH]c1=O (stereo not given)	15.8µM*	0.9%	14.5	-4.4%	26.3	-15.0%
O=C(N=Nc1c(O)n(Cc2ccccc2)c2ccccc12)c1cc2ccccc2cc1O	18.0%	-2.1%	-17.7	2.0%	3.1	-17.5%
COc1ccc(C2CC(c3cc(Br)ccc3F)n3nnnc3N2)cc1 (stereo not given)	?	-10.2%	-2.3	6.2%	-4.4	-2.6%
COc1cc(-c2nc3cnccn3c2Nc2ccc3c(c2)OCCO3)ccc1O	-14.9%	1.4%	-3.3	-1.8%	?	22.4µM*
CCN1C(=O)C(O)(C2COC(C)(C)CC2=O)c2ccccc21 (stereo not given)	?	9.1%	5.0	0.0%	31.6	-6.1%
CCC1C(=O)N=C(SCC(=O)NC2CCCCC2)NC1=O (stereo not given)	25.1µM*	nt	10.8	-6.2%	nt	nt
c1ccc(-c2nnc(CSc3nc4ccccc4[nH]3)o2)cc1	-8.3%	1.4%	-2.8	7.7%	?	28.2µM*
CC(C)C[C@H](NC(=O)c1nc[nH]c1C(=O)N(C)Cc1ccccc1)C(=O)OC(C)(C)C	7.94µM*	nt	-4.4	-3.7%	nt	nt
O=C(N/C(=C\c1cn(-c2ccccc2)nc1-c1ccc(Cl)cc1)C(=O)N1CCOCC1)c1ccccc1	5.8%	1.3%	10.9	5.8%	?	-4.6%
